In PubChem BioAssay:
Unmarked numbers belong to inactive results.

Test: growth of efflux-deficient E. coli DRC39 – strain DRC39, OD650, 48 h, E. coli filamentation inducers, primary screen (AID 1179);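 further: screen aims at cell division blockers that make cells filament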
Settings: E. coli DRC39 delta-acrAB growth, higher = more signal, called active from +8 up or from −8 down

Structure (SMILES) | z-score
CC(CCN1CCCCc2nc(C)c(C)cc21)=NOC[C@@H](C)[C@H](OCc1ccccc1)C(C)C | 0.0039
COC(=O)CC=C[C@@H](C)[C@@H](C=NO[C@@H]1O[C@H](COC(C)=O)[C@@H](OC(C)=O)[C@H](OC(C)=O)[C@H]1OC(C)=O)OC | -0.932
CO[C@@H]1COC(=O)[C@H](CCSC)NC(=O)CC=C[C@@H](C)COC(=O)CCC[C@H]1C | 0.156
CCCNC(=O)OC[C@H]1O[C@H](CCON=C(C)CCC(=O)OC[C@H]2O[C@H](c3ccccc3)C=C[C@@H]2Oc2ccc(OC)cc2)C=C[C@@H]1Oc1ccc(OC)cc1 | 0.363
CCN1C(=O)[C@@H]2[C@H]3C(=CC[C@@H]2C1=O)C1(OCCCO1)[C@H]1O[C@H]1[C@H]3O | -0.985
O=C1[C@H]2[C@H]3[C@H](O)[C@H](O)CC(=NOC[C@@H](O)COCc4ccco4)[C@H]3CC[C@H]2C(=O)N1Cc1ccccc1 | -0.22
CO[C@H]1COC(=O)[C@@H](C)COC(=O)[C@H](C)NC(=O)CC=C[C@H]1C | -0.539
C[C@H]1COC(=O)[C@@H]2CCCN2C(=O)[C@@H](C)COC(=O)[C@H](Cc2ccccc2)NC1=O | 0.503
COC(=O)CC=C[C@@H](C)[C@H](OCc1cccc(-c2ccccc2)c1)C1CCCCC1 | -0.661
C=CC[C@@H]1C=C[C@H](ON=C(C)CCC(=O)OC[C@H]2O[C@H](C#Cc3ccccc3)C=C[C@@H]2Oc2ccc(C)cc2)[C@@H](CO)O1 | -1.55
CON=C[C@@H](NS(=O)(=O)c1ccc(C)cc1)[C@H](C)C=CCC(=O)OC | -0.761
CO[C@@H]1COC(=O)CC=C[C@H](C)[C@H](OC)COC(=O)[C@H](C)NC(=O)CC=C[C@H]1C | -0.0907
CC(CCC(=O)OC[C@H]1O[C@H](C#Cc2ccccc2)C=C[C@@H]1Oc1ccc(C)cc1)=NO[C@H](C)c1cn([C@H](CO)Cc2ccccc2)nn1 | -0.0348
CCOC(=O)[C@H](Cc1ccccc1)NC(=O)CCC1CC(OC(=O)NCc2cccc3ccccc23)CC2(CCCC(COC(=O)NCC(c3ccccc3)c3ccccc3)O2)O1 (stereo partly specified) | -0.661
CC(C)=CCCC(C)=CCON=C1C[C@@H](O)[C@@H](O)[C@@H]2[C@@H]3C(=O)N(C[C@@H]4CCCO4)C(=O)[C@@H]3CC[C@H]12 | -0.543
COC(=O)[C@H]1O[C@@H](c2c(OC)c(OC)c(C)c(OC)c2OC)[C@H](C)[C@@H](O)[C@H]1C | 0.926
COc1ccc(O[C@H]2C=C[C@@H](c3ccccc3)O[C@@H]2COC(=O)CCC(C)=NOC[C@@H](O)[C@H]2O[C@@H]3OC(C)(C)O[C@@H]3[C@H]2O)cc1 | -1.02
CCOC(=O)[C@H](CC(C)C)NC(=O)CCC1CC(OC(=O)NCCc2ccc(F)cc2)CC2(CCCC(COC(=O)NCC3CCCCC3)O2)O1 (stereo partly specified) | -1.02

Structure (SMILES) | z-score
CC(C)=CCCC(C)=CCON=C1C[C@@H](O)[C@@H](O)[C@@H]2[C@@H]3C(=O)N(C4CCCCC4)C(=O)[C@@H]3CC[C@@H]12 | -0.742
COC(=O)CC=C[C@@H](C)[C@@H](C=NOC[C@H]1O[C@H](c2ccccc2)C=C[C@@H]1Oc1ccc(OC)cc1)NS(=O)(=O)c1ccc(C)cc1 | -0.913
CCc1cc2c(nc1CC)CCN(CCC(C)=NO[C@H](C)c1cn([C@@H]3COC[C@H]3O)nn1)C2 | 0.741
CCOC(=O)NN=C1C[C@@H](O)[C@@H](O)[C@@H]2[C@@H]3C(=O)N(Cc4ccc5c(c4)OCO5)C(=O)[C@@H]3CC[C@H]12 | 0.19
CO[C@H]1COC(=O)CC=C[C@H](C)[C@@H](OC)COC(=O)[C@@H](C)NC(=O)CC=C[C@@H]1C | -0.597
CO[C@@H]1COC(=O)CC=C[C@@H](C)[C@@H]2C=C[C@H](O)[C@@H](COC(=O)CC=C[C@H]1C)O2 | 0.799
CCOC(=O)[C@H](CC(C)C)NC(=O)CCC1CC(OC(=O)NCCc2ccc(F)cc2)CC2(CCCC(COC(=O)NCCc3ccccc3OC)O2)O1 (stereo partly specified) | 0.376
CCCNC(=O)OC[C@H]1O[C@H](CCON=C(C)CCN2CCCc3nc(C)c(C)cc32)C=C[C@@H]1Oc1ccc(OC)cc1 | 0.557
CCC(=O)[C@@]1(O)C(=O)N2C(=C3C(=O)OCC[C@@H]31)N(Cc1ccccc1)C(C)=C(C(=O)OC)[C@H]2c1ccccc1 | -0.247
CC(C)(C)N1C(=O)[C@H]2[C@H]3[C@H](O)C=CC(=O)[C@@H]3CC[C@H]2C1=O | -0.231
CC(CCN1CCCc2nc(C)c(C)cc21)=NO[C@@H](C)c1cc(-c2c(C)cc(C)cc2C)no1 | -0.158
C[C@H](ON=C1[C@H]2CCn3c(=O)n(-c4ccccc4)c(=O)n3[C@H]2[C@H](O)[C@@H]2O[C@H]12)c1cn([C@H](CO)Cc2ccccc2)nn1 | 0.223
CCN1C(=O)[C@H]2[C@H]3[C@H](O)[C@H](O)CC(=O)[C@H]3CC[C@H]2C1=O | -0.177
C#CCCCON=C1C[C@@H](O)[C@@H](O)[C@@H]2[C@@H]3C(=O)N(c4ccc(F)cc4F)C(=O)[C@@H]3CC[C@H]12 | 0.537
O=C(NN=C1C[C@@H](O)[C@@H](O)[C@@H]2[C@@H]3C(=O)N(C4CCCCC4)C(=O)[C@@H]3CC[C@@H]12)OCc1ccccc1 | 0.332
CC(CCN1CCCCc2nc(C)c(C)cc21)=NOC[C@@H](O)COCc1ccco1 | 0.562
C=CC1=C[C@H](O)[C@@H]2O[C@@H]2C12OCCCO2 | 0.489
CON=C1[C@H]2CCn3c(=O)n(-c4ccccc4)c(=O)n3[C@H]2[C@H](O)[C@@H]2O[C@H]12 | -1.03
